In the library only some 9.2% were active in any assay of this set; here they are far more common.
NPC1 promoter act: activators of NPC1 promoter | Huh7 NPC1 promoter luciferase reporter, 24 h | Potency, µM (top dose mostly 9.22 µM), without a hit: at the top dose activation, actives largely listed as activators | AID 485313 | actives 2.4% (n = 320,000); further: % of control where 0% means no effect; nearly all actives have a fitted effect of over 60% in size
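In 1536-well qHTS, Huh7 cells harboring an NPC1 promoter–luciferase construct received compound for 24 h; activation was quantified by luminescence following luciferase reagent addition.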
SMN2 splice up: enhancers of SMN2 splice variant expression | HEK293 SMN2-luciferase splicing reporter, luminescence, 30-36 h | Potency, µM (top dose mostly 46.1 µM), without a hit: at the highest dose activity change, positive = activation, usual class: activators | actives 2.8% (n = 210,000) | AID 1458; further: % of control where 0% means no effect; nearly all actives have a fitted effect of over 55% in size
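HEK293 cells carry an SMN2 minigene-luciferase reporter in which exon 7 inclusion puts luciferase in frame. Cells were seeded at 2000 cells/well, attached for 10-12 hours, then exposed to compounds for 30-36 hours at 37C before ONE-Glo luminescence.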
Rab9 promoter act: Rab9 promoter activation; Huh7 Rab9 promoter-luciferase reporter, luminescence, 24 h; Potency, µM (series often up to 9.22 µM), for inactives: at the top dose activation, negative = inhibition, usual class: activators; actives 2.8% (n = 320,000); AID 485297; further: % of control where 0% means no effect; nearly all actives have a fitted effect of over 60% in size
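Luciferase signal after 10 min detection reagent at ambient indicates Rab9 promoter upregulation; stably transfected Huh7 cells were treated 24 h with compound in DMSO at 37 °C, 5% CO2.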
ELG1 DNA repair: ELG1-dependent DNA repair inhibition. HEK293T ELG1-luciferase reporter, luminescence, 16 h; DNA damage induced by 5-fluorouridine. Potency, µM (doses to about 46.1 µM), for the others: at the top dose activity change, negative = inhibition, usual class: inhibitors. actives 2.3% (n = 330,000). AID 504467; further: on the % scale 0 is the no-effect control and ±100 the full control effect; nearly all actives have a fitted effect of over 55% in size
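5-Fluorouridine DNA damage + compound/DMSO, 2,000 cells/well, 16 h, 37 °C/5% CO2. ONE-Glo, 30 min RT, luminescence. Readout = decrease in reporter signal.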
ELG1 genotox: induces genotoxicity in HEK293T cells with luciferase-tagged ELG1; HEK293T ELG1-luciferase reporter, luminescence, 16 h; Potency, µM (highest dose often 46 µM), without a hit: at the highest dose activity change, positive = activation, actives largely listed as activators; actives 1.3% (n = 330,000); AID 504466; further: % of control where 0% means no effect; nearly all actives have a fitted effect of over 60% in size
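HEK293T cells expressing luciferase-tagged ELG1 were treated with compound or DMSO for 16 hr at 37°C. Luciferase activity was then read after 30 min with ONE-Glo at room temperature; rising signal flags genetic stress.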
FLuc counter: counter-screen for miR-21 project: firefly luciferase inhibitors or activators | Potency, µM (titrated, usually from 57.5 µM), inactives show at the top dose activity change, negative = inhibition, hits mostly inhibitors | actives 6.9% (n = 360,000) | purified FLuc, Km substrates, luminescence inhibition;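 further: plate controls were vehicle for no effect and reference inhibitor for full effect; nearly all actives have a fitted effect of over 55% in size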
Target sequence (P08659 whole entry, looked up): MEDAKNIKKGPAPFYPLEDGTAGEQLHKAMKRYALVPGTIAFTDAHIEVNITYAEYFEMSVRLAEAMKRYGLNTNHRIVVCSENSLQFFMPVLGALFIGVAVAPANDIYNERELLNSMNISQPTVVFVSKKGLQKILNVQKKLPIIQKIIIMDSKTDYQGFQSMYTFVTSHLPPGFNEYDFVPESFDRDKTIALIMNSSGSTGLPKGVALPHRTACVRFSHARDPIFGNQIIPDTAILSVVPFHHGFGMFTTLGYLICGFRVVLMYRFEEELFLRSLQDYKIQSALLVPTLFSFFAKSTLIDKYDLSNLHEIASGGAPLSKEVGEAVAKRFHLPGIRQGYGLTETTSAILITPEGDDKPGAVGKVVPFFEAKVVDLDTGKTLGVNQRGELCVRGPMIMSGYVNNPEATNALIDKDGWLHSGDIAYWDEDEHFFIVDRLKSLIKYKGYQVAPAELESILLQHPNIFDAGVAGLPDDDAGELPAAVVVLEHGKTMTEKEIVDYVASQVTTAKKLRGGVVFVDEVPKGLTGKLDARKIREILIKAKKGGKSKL
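Purified P. pyralis luciferase (10nM final) with 10uM D-luciferin and 10uM ATP (Km levels) in 50mM Tris acetate pH 7.5, 10mM Mg acetate, 0.01% Tween-20, 0.05% BSA; qHTS 6-point titration, ~60 µM downward; luminescence read.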
An asterisk follows results filed as active; ? = inconclusive; nt = no result shown; [ ] = another dose, or the depositor's remark. The call rests on the fitted dose curve; in most records, active means well fitted curve in the direction sought with a large enough effect; inconclusive means small, poorly fitted or top-dose-only effect, or another doubt; inactive means no such curve, though single readings can be large; an effect the other way counts as inactive or inconclusive. Potency means the concentration at half of the fitted maximal effect.

SMILES | NPC1 promoter act | SMN2 splice up | Rab9 promoter act | ELG1 DNA repair | ELG1 genotox | FLuc counter
CCOc1ccc(NC(c2ccccc2)P(=O)(OC)OC)cc1 (centres undefined) | 0.2% | nt | 19.1% | 7.6% | -1.7% | -2.0%
O=C(/C=C/c1c(F)cccc1Cl)N1CCc2ccccc2C1 | 21.0% | nt | 18.4% | ? | 8.4% | 16.9µM*
COc1ccc(/C(N)=N/OC(=O)c2ccc3c(c2)OCO3)cc1 | ? | 11.2µM* | ? | ? | ? | 2.13µM*
COc1ccccc1OCCNC(=O)CN1C(=O)NC2(CCCCC2)C1=O | -0.7% | nt | -3.0% | 10.8% | 2.3% | nt
COc1ccc(Cl)cc1NC(=O)Cc1coc2c(C)c(C)ccc12 | nt | -14.5% | nt | nt | nt | -8.3%
Cc1cccc(N(CC(=O)NC2CCCC2)C(=O)CNC(=O)c2ccco2)c1C | -2.4% | nt | 6.4% | -7.9% | -0.7% | 5.0%
CC(C)CN(C)C(=O)CCc1nnc(Cc2cccc(C(F)(F)F)c2)o1 | ? | nt | 2.82µM* | ? | ? | 23.9µM*
COc1cc(C)ccc1OCCOc1cc(C)ccc1Cl | 4.4% | nt | -4.1% | 3.5% | -1.8% | 13.5µM*
Cc1cc(-n2c(C)cc(C(=O)COc3ccccc3[N+](=O)[O-])c2C)no1 | 0.2% | 8.3% | -1.4% | -17.8% | 5.8% | ?
O=C(Nc1ccc(F)c(Cl)c1)c1cc(-c2ccco2)on1 | -3.3% | nt | 2.5% | -0.3% | 4.7% | ?
CCCCN1C[C@H](C)[C@@H](CC(=O)NCc2ccccc2)C1=O | -2.8% | nt | 3.4% | 4.8% | 1.6% | 6.0%
Cc1ccc(CS(=O)(=O)Cc2ccc(C(=O)NC3CCCCCC3)o2)cc1 | -48.4% | nt | -1.2% | 18.3µM* | 0.7%[9.26 µM] | -8.2%
CC(=O)Nc1ccc(NC(=O)c2oc3ccc4c(c3c2C)C(=O)CC(C)(C)O4)cc1 | nt | nt | nt | nt | nt | 8.49µM*
Fc1cccc(NCc2cn3ccccc3n2)c1 | 1.78µM* | 2.51µM* | 0.794µM* | ? | 2.31µM* | 9.53µM*
CCn1c(=NC(=O)c2ccco2)sc2cccc(F)c21 | 5.1% | 15.8µM* | 10.0% | ? | 14.6µM* | 16.9µM*
CC1CCN(C(=O)c2cc(-c3ccc4c(c3)OCO4)on2)CC1 | 0.631µM* | nt | 1.12µM* | ? | 2.91µM* | 2.69µM*
O=C(/C=C/c1ccc2c(c1)OCO2)Nc1nncs1 | 2.24µM* | nt | 2µM* | -2.1% | ? | 2.13µM*
CCOC(=O)c1ccc(-n2c(CCC(=O)O)ccc2-c2ccc(F)cc2)cc1 | -2.0% | nt | -3.0% | -13.9% | -1.2% | -0.5%
COc1cc(NC(=O)Nc2cccc3cccnc23)cc(OC)c1OC | -2.0% | nt | 6.6% | -22.7% | 5.8% | 19µM*
Nc1c(C(=O)O)ccc2c1C(=O)c1ccccc1C2=O | 1.3% | -21.8% | -4.9% | -8.4% | 1.1% | 19µM*
CCSc1nnc(NC(=O)Nc2cccc(C)c2)s1 | ? | nt | ? | ? | -9.1% | 10.7µM*
Cc1ccc(/C=C/C(=O)NCc2cccs2)c(C)c1 | ? | nt | 2.82µM* | ? | ? | 6.75µM*
Cc1ccsc1/C=C1/SC(N2CCOCC2)=NC1=O | 21.0% | ? | 24.3% | ? | 19.9% | 21.3µM*
COc1ccc(-n2nc(C(=O)O)c3ccccc3c2=O)c(OC)c1 | -4.7% | 17.6% | -4.5% | 11.3% | -2.4% | 0.8%
CCn1c(SCC(=O)c2ccc(O)c(O)c2)nnc1-c1ccccc1OC | -1.4% | 5.3% | -1.4% | -13.2% | 0.4% | -16.9%
SMILES | NPC1 promoter act | SMN2 splice up | Rab9 promoter act | ELG1 DNA repair | ELG1 genotox | FLuc counter
O=C(COc1cccc2cccnc12)Nc1cccc(S(=O)(=O)N2CCCC2)c1 | -1.4% | nt | -6.5% | ? | -2.3% | -13.8%
O=C(Nc1ccc2c(c1)OCCO2)c1ccc(Cl)c(Cl)c1 | 1.58µM* | nt | 1.41µM* | ? | 2.59µM* | 4.78µM*
Cc1nn(-c2ccc(N3CCCC3)nn2)c(C)c1CCC(=O)Nc1ccc(F)cc1F | nt | nt | nt | nt | nt | -13.9%
CCOCC(=O)Nc1ccc(Br)c(C)c1 | 16.3% | 6.2% | ? | ? | ? | ?
OCc1ccccc1OCCOc1ccc(Cl)c2cccnc12 | 26.7% | 29.3% | 25.2% | ? | ? | 19µM*
c1ccc(-c2ccc(C3=Nn4c(nnc4-c4cc(-c5ccccc5)n[nH]4)SC3)cc2)cc1 | 14.1% | -9.7% | -9.9% | -25.5% | -8.5% | 4.78µM*
CC(=O)Nc1ccc(NC(=O)CSc2nccn2Cc2ccccc2)cc1 | 1.9% | -9.9% | -2.0% | 20.6µM* | -1.0% | -12.6%
CCOc1ccc(-c2nnc(-c3cccs3)o2)cc1OCC | 3.55µM* | 23.5% | ? | ? | ? | ?
O=C1NC(c2ccncc2)Nc2ccccc21 (centres undefined) | -0.1% | nt | -0.9% | 5.4% | 1.1% | -1.5%
COc1ccc(C(=O)O/N=C(\N)c2ccncc2)cc1OC | -1.4% | 17.1% | 9.7% | ? | 17.4% | -12.3%
Cc1ccc2c(c1)nnn2C1CCN(S(=O)(=O)c2cccc(S(=O)(=O)N(C)C)c2)CC1 | 1.9% | -28.3% | -9.3% | 20.6µM* | -19.7% | -1.6%
COc1cccc(CNS(=O)(=O)c2ccc3[nH]c4c(c3c2)CCCCC4)c1 | nt | nt | nt | nt | nt | -13.0%
CC(=O)Cn1ncc(Br)c(Br)c1=O | -40.6% | -108.2% | -43.2% | ? | -20.8% | 7.6%
O=C(NCCN1CCOCC1)c1cccc(S(=O)(=O)Nc2ccc(Br)cc2)c1 | 1.0% | nt | -4.8% | -1.1% | -0.1% | -1.0%
O=C(COC(=O)c1ccc(F)cc1F)Nc1cccc(S(=O)(=O)N2CCOCC2)c1 | -1.6% | nt | 1.9% | 7.1% | 3.7% | 1.9%
CCOc1ccc(C(CC(=O)O)NC(=O)COc2ccc3ccccc3c2)cc1OC (centres undefined) | -4.3% | nt | -3.7% | -2.8% | 0.2% | -6.2%
CC(C)N(CCNC(=O)c1ccc(CS(=O)(=O)c2c(Cl)cccc2Cl)o1)Cc1ccccc1 | -0.4% | nt | 6.7% | 11.6% | -3.0% | 4.0%
COc1cc2cc3c4cc(OC)c(OC)cc4cc[n+]3c(C)c2cc1OC | nt | -21.0% | nt | nt | nt | nt
COc1cc(C(=O)NCc2ncccc2C)ccc1OC1CCN(C(C)=O)CC1 | -0.1% | nt | 5.8% | 6.6% | 9.5% | -2.1%
CCn1c(SCC(=O)Nc2ccc(C(C)=O)cc2)nc2ccccc21 | ? | ? | ? | ? | 16.4µM* | ?
COc1cccc(NC(=O)c2oc3ccc(S(=O)(=O)N4CCC5(CC4)OCCO5)cc3c2C)c1 | nt | nt | nt | nt | nt | 0.6%
Oc1ccccc1/C=N/Nc1nc2ccccc2o1 | -14.9% | nt | -17.1% | ? | 9.2µM* | 1.9µM*
